“And” between values parts separate entries of the source, which are not always exact repeats. Identical values can stand only once.

For one experiment, the target named is T1, Serine/threonine-protein kinase Sgk2 (Homo sapiens) (UniProt Q9HBY8).
T1 sequence (whole entry): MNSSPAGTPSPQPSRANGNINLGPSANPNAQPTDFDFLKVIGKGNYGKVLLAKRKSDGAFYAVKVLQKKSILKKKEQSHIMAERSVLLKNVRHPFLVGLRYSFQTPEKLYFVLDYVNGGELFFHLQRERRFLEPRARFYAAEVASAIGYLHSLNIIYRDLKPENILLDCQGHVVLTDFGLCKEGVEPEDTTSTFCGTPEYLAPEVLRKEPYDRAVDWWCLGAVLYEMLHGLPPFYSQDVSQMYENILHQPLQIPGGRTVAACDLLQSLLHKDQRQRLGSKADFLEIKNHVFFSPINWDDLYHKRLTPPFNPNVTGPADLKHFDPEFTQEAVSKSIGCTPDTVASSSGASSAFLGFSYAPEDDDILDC
The settings on record: at 1 µM.
Broadly, the inhibition is the change of the read-out against control, counted positive when it falls. On to `CC1(C)CC(n2cnc(-c3ccc(F)cc3)c2-c2ccnc(N)n2)CC(C)(C)N1`, for which the inhibition is -3.03%.

For the molecule `CNC(=O)c1ncccc1Nc1nc(Nc2cc3c(cc2OC)CCCN3C(=O)CN(C)C)nc2[nH]ccc12`, the inhibition is 1.29%.

As for `COc1cccc(-n2ncc3c(N/N=C/c4ccc(C(=O)NCCN(C)C)cc4)ncnc32)c1`, the inhibition turned out to be 40.1%.

Consider `Cc1c2ccc(N(C)c3ccnc(Nc4cccc(S(N)(=O)=O)c4)n3)cc2nn1C`, for which the inhibition is 3.7%.

As to `OCCCNc1nccc(-c2c(-c3ccc(F)cc3)nn3cc(C(F)(F)F)ccc23)n1`, the inhibition was found to be 5.76%.

For `COc1cccc(Nc2nccc(-c3cnn4ncccc34)n2)c1`, the inhibition was 6.98%.

On to `O=C(O[C@H]1CN[C@H](C#Cc2cc3ncnc(Nc4ccc(OCc5cccc(F)c5)c(Cl)c4)c3s2)C1)N1CCOCC1`, for which the inhibition worked out at 6.86%.

On to `NS(=O)(=O)c1ccc(N/N=C2\C(=O)Nc3ccc(C(=O)NCc4ccncc4)cc32)cc1`, for which the inhibition came to 8.08%.

`CS(=O)(=O)CCNCc1ccc(-c2ccc3ncnc(Nc4ccc(OCc5ccccc5)cc4)c3c2)o1`: the inhibition was found to be 1.93%.

As for `CCOc1ccc2c(-c3ccnc(Nc4cc(OC)cc(C(F)(F)F)c4)n3)cnn2n1`, the inhibition is 3.1%.

Consider `Nc1nonc1-c1nc2cnccc2n1C1CC1`, for which the inhibition was 50.4% and 54.2%.

Take `CCN1CCC(C(=O)Nc2n[nH]c3nnc(-c4cccc(F)c4F)cc23)CC1`: the inhibition turned out to be 0.65%.

Consider `CS(=O)(=O)CCNCc1ccc(-c2ccc3ncnc(Nc4ccc(OCc5cccc(C(F)(F)F)c5)cc4)c3c2)o1`, for which the inhibition stood at 2.6%.

Regarding `Nc1nccc(-c2c(-c3ccc(F)cc3)ncn2C2CCNCC2)n1`, the inhibition is 0.49% and 1.29%.

A further experiment deals with T2, Serine/threonine-protein kinase Sgk3 (Homo sapiens) (UniProt Q96BR1).
T2 sequence (whole entry): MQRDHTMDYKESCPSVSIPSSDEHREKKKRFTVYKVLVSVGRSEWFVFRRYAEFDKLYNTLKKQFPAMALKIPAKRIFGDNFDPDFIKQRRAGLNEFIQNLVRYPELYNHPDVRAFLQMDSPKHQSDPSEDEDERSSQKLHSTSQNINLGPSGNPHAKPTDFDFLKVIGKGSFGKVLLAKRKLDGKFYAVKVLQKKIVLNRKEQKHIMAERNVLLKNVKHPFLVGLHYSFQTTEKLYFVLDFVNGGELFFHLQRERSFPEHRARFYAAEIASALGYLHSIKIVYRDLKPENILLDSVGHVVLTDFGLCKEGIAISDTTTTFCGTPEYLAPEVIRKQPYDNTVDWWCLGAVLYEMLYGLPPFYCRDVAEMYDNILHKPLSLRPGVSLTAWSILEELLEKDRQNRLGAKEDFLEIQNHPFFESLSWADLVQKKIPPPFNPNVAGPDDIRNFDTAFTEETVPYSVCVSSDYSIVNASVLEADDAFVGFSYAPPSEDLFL
The settings on record: at 0.1 µM.
For `c1cnn2ncc(-c3ccnc(NCCCN4CCOCC4)n3)c2c1`, the inhibition is 5.66%.

For `FC(F)(F)CNc1nccc(-c2cnn3ncccc23)n1`, the inhibition was found to be 2.93%.

With `CCS(=O)(=O)c1ccc(OC)c(Nc2ncc(-c3cccc(F)c3)o2)c1`, the inhibition stood at 3.85%.

Take `COc1ccc(Nc2ncc(-c3ccccc3)o2)cc1OC`: the inhibition was found to be 0.7%.

Consider `Cc1nnc(-c2cccc(-c3ccc(C(=O)NCC4CC4)cc3)c2)o1`, for which the inhibition stood at 3.56%.

For `COc1cc(N2CCN(C(C)C)CC2)ccc1Nc1nc(Nc2cccc3ncccc23)c2cc[nH]c2n1`, the inhibition stood at 0.42%.

Turning to `Cn1c(-c2nonc2N)nc2cnccc21`, the inhibition was found to be 2.77%.

As for `CC1=C(C(=O)Nc2ccc3[nH]nc(C)c3c2)C(c2ccc(C(F)(F)F)cc2)CC(=O)N1` (stereo unspecified), the inhibition was determined as 1.33%.

As for `CN1CCC(n2cnc(-c3ccc(F)cc3)c2-c2ccnc(NCCO)n2)CC1`, the inhibition stood at 5.14%.

Regarding `COc1cc(Nc2ncc(-c3ccccc3)o2)cc(OC)c1`, the inhibition was found to be 3.26%.

`CC1=C(C(=O)Nc2ccc3[nH]ncc3c2)C(c2ccc(F)cc2)N=C(c2ccc(C(F)(F)F)nc2)N1` (stereo unspecified): the inhibition turned out to be 4.38%.

`Cc1ccc(-c2cc3c(NC(=O)C4CC4)ncnc3o2)cc1`: the inhibition was 3.61%.

Take `O=C1Nc2ccccc2/C1=C1\CCc2cc(O)ccc21`: the inhibition amounted to 2.61%.

With `CN(C)CCNC(=O)Nc1ccc(N(C)c2ccnc(Nc3ccc(CS(C)(=O)=O)cc3)n2)cc1`, the inhibition stood at 3.61%.

Regarding `CS(=O)(=O)CCNCc1ccoc1-c1ccc2ncnc(Nc3ccc(OCc4ccccc4)cc3)c2c1`, the inhibition was found to be 5.61%.

With `CS(=O)(=O)Nc1ccc(-c2ccc3c(NC(=O)C4CC4)n[nH]c3c2)cc1`, the inhibition was found to be 2.22%.

As for `O=C(Nc1n[nH]c2nnc(-c3cccnc3)cc12)C1CC1`, the inhibition is -2.68%.

Consider `CC1(C)CC(n2cnc(-c3ccc(F)cc3)c2-c2ccnc(N)n2)CC(C)(C)N1`, for which the inhibition amounted to 1.34%.

Consider `CNC(=O)c1ncccc1Nc1nc(Nc2cc3c(cc2OC)CCCN3C(=O)CN(C)C)nc2[nH]ccc12`, for which the inhibition amounted to 4.05%.

Take `COc1cccc(-n2ncc3c(N/N=C/c4ccc(C(=O)NCCN(C)C)cc4)ncnc32)c1`: the inhibition was determined as 3.22%.

Turning to `Cc1c2ccc(N(C)c3ccnc(Nc4cccc(S(N)(=O)=O)c4)n3)cc2nn1C`, the inhibition was 4.44%.

With `OCCCNc1nccc(-c2c(-c3ccc(F)cc3)nn3cc(C(F)(F)F)ccc23)n1`, the inhibition was 1.97%.

Turning to `COc1cccc(Nc2nccc(-c3cnn4ncccc34)n2)c1`, the inhibition was -0.45%.

For the molecule `O=C(O[C@H]1CN[C@H](C#Cc2cc3ncnc(Nc4ccc(OCc5cccc(F)c5)c(Cl)c4)c3s2)C1)N1CCOCC1`, the inhibition came to 7.16%.

For `NS(=O)(=O)c1ccc(N/N=C2\C(=O)Nc3ccc(C(=O)NCc4ccncc4)cc32)cc1`, the inhibition came to 4.07%.

With `CS(=O)(=O)CCNCc1ccc(-c2ccc3ncnc(Nc4ccc(OCc5ccccc5)cc4)c3c2)o1`, the inhibition is 3.54%.

In the case of `CCOc1ccc2c(-c3ccnc(Nc4cc(OC)cc(C(F)(F)F)c4)n3)cnn2n1`, the inhibition turned out to be 1.37%.

Turning to `Nc1nonc1-c1nc2cnccc2n1C1CC1`, the inhibition was 20% and 22.1%.

For `CCN1CCC(C(=O)Nc2n[nH]c3nnc(-c4cccc(F)c4F)cc23)CC1`, the inhibition was -1.34%.

`CS(=O)(=O)CCNCc1ccc(-c2ccc3ncnc(Nc4ccc(OCc5cccc(C(F)(F)F)c5)cc4)c3c2)o1`: the inhibition turned out to be 3.89%.

Regarding `Nc1nccc(-c2c(-c3ccc(F)cc3)ncn2C2CCNCC2)n1`, the inhibition is -1.13% and 1.78%.

In the next experiment the target is T2, Serine/threonine-protein kinase Sgk3 (Homo sapiens). Conditions: at 1 µM.
`c1cnn2ncc(-c3ccnc(NCCCN4CCOCC4)n3)c2c1`: the inhibition was 8.34%.

Turning to `FC(F)(F)CNc1nccc(-c2cnn3ncccc23)n1`, the inhibition came to 4.28%.

Turning to `CCS(=O)(=O)c1ccc(OC)c(Nc2ncc(-c3cccc(F)c3)o2)c1`, the inhibition was 3.03%.

`COc1ccc(Nc2ncc(-c3ccccc3)o2)cc1OC`: the inhibition was -1.61%.

For `Cc1nnc(-c2cccc(-c3ccc(C(=O)NCC4CC4)cc3)c2)o1`, the inhibition stood at 7.89%.

Turning to `COc1cc(N2CCN(C(C)C)CC2)ccc1Nc1nc(Nc2cccc3ncccc23)c2cc[nH]c2n1`, the inhibition is 0.55%.

Turning to `Cn1c(-c2nonc2N)nc2cnccc21`, the inhibition was determined as 13.6%.

With `CC1=C(C(=O)Nc2ccc3[nH]nc(C)c3c2)C(c2ccc(C(F)(F)F)cc2)CC(=O)N1` (stereo unspecified), the inhibition came to 6.15%.

`CN1CCC(n2cnc(-c3ccc(F)cc3)c2-c2ccnc(NCCO)n2)CC1`: the inhibition is 3.95%.

`COc1cc(Nc2ncc(-c3ccccc3)o2)cc(OC)c1`: the inhibition worked out at 3%.

With `CC1=C(C(=O)Nc2ccc3[nH]ncc3c2)C(c2ccc(F)cc2)N=C(c2ccc(C(F)(F)F)nc2)N1` (stereo unspecified), the inhibition turned out to be 2.31%.

With `Cc1ccc(-c2cc3c(NC(=O)C4CC4)ncnc3o2)cc1`, the inhibition was found to be 4.02%.

Turning to `O=C1Nc2ccccc2/C1=C1\CCc2cc(O)ccc21`, the inhibition was 5.81%.

With `CN(C)CCNC(=O)Nc1ccc(N(C)c2ccnc(Nc3ccc(CS(C)(=O)=O)cc3)n2)cc1`, the inhibition turned out to be 0.64%.

As to `CS(=O)(=O)CCNCc1ccoc1-c1ccc2ncnc(Nc3ccc(OCc4ccccc4)cc3)c2c1`, the inhibition came out at 1.1%.

In the case of `CS(=O)(=O)Nc1ccc(-c2ccc3c(NC(=O)C4CC4)n[nH]c3c2)cc1`, the inhibition came out at 0.14%.

In the case of `O=C(Nc1n[nH]c2nnc(-c3cccnc3)cc12)C1CC1`, the inhibition was -0.26%.

For the molecule `CC1(C)CC(n2cnc(-c3ccc(F)cc3)c2-c2ccnc(N)n2)CC(C)(C)N1`, the inhibition amounted to 1.32%.

As to `CNC(=O)c1ncccc1Nc1nc(Nc2cc3c(cc2OC)CCCN3C(=O)CN(C)C)nc2[nH]ccc12`, the inhibition was found to be 4.49%.

Turning to `COc1cccc(-n2ncc3c(N/N=C/c4ccc(C(=O)NCCN(C)C)cc4)ncnc32)c1`, the inhibition is 3.92%.

On to `Cc1c2ccc(N(C)c3ccnc(Nc4cccc(S(N)(=O)=O)c4)n3)cc2nn1C`, for which the inhibition came to 8.06%.

Turning to `OCCCNc1nccc(-c2c(-c3ccc(F)cc3)nn3cc(C(F)(F)F)ccc23)n1`, the inhibition came out at 2.06%.

On to `COc1cccc(Nc2nccc(-c3cnn4ncccc34)n2)c1`, for which the inhibition came out at 2.03%.

For the molecule `O=C(O[C@H]1CN[C@H](C#Cc2cc3ncnc(Nc4ccc(OCc5cccc(F)c5)c(Cl)c4)c3s2)C1)N1CCOCC1`, the inhibition is 6.57%.

For `NS(=O)(=O)c1ccc(N/N=C2\C(=O)Nc3ccc(C(=O)NCc4ccncc4)cc32)cc1`, the inhibition amounted to 8.33%.

As to `CS(=O)(=O)CCNCc1ccc(-c2ccc3ncnc(Nc4ccc(OCc5ccccc5)cc4)c3c2)o1`, the inhibition was determined as 1.87%.

Take `CCOc1ccc2c(-c3ccnc(Nc4cc(OC)cc(C(F)(F)F)c4)n3)cnn2n1`: the inhibition was -0.48%.

For `Nc1nonc1-c1nc2cnccc2n1C1CC1`, the inhibition is 61.8% and 65.5%.

In the case of `CCN1CCC(C(=O)Nc2n[nH]c3nnc(-c4cccc(F)c4F)cc23)CC1`, the inhibition worked out at 1.23%.

For `CS(=O)(=O)CCNCc1ccc(-c2ccc3ncnc(Nc4ccc(OCc5cccc(C(F)(F)F)c5)cc4)c3c2)o1`, the inhibition was 2.45%.

Consider `Nc1nccc(-c2c(-c3ccc(F)cc3)ncn2C2CCNCC2)n1`, for which the inhibition is -2.95% and -0.32%.

The values above are taken from ChEMBL document CHEMBL1961873, “Compounds: GSK PKIS; Assays: Nanosyn kinase panel” (2012).
